Reference: PubChem BioAssay
For part of these data: Potency and affinity values are given separately. The source made the active and inactive calls.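 How the source made its calls, unless noted: active means fluorescence ratio normalized to control raised more than 50% in primary screen plus both repeat runs; inactive means the rest.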

Assays:
[1] = system: TRPC4 beta (transient receptor potential cation channel C4), mouse; test: TRPC4 cation channel opening, retest – cell-based, Fluo4 calcium, HEK293 TRPC4beta/mu-opioid, duplicates, 10 µM, confirmation (AID 2426); settings: Fluo4 calcium fluorescence, at 10 µM; hits give high values
[2] = system: transient receptor potential cation channel C4 beta (TRPC4), mouse; test: TRPC4 cation channel opening, second retest – cell-based, second round, Fluo4, HEK293 TRPC4beta/mu-opioid, 1 µM, confirmation (AID 2461;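 active means primary screen active and over 50% activation in each of two duplicate runs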); settings: Fluo4 calcium fluorescence, at 1 µM; hits give high values
[3] = system: TRPC4 (transient receptor potential cation channel C4 beta), mouse; test: potentiation of DAMGO EC20 TRPC4 response – cell-based, second round, Fluo-4, HEK293 TRPC4beta/mu-opioid, 1 µM, confirmation (AID 2554;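 active means primary screen hit whose fluorescence ratio, in both repeats, exceeds the weak agonist control mean by 3 SD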); settings: DAMGO EC20, Fluo-4 calcium flux, at 1 µM; hits give high values
[4] = system: TRPC4 beta (transient receptor potential cation channel C4), mouse; test: potentiation of DAMGO EC20 TRPC4 response – cell-based, Fluo-4, HEK293 TRPC4beta/mu-opioid, confirmation (AID 2555;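 active means primary screen hit whose calcium fluorescence ratio, in both repeats, exceeds the weak agonist control mean by 3 SD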); settings: DAMGO EC20, Fluo-4 calcium flux, at 10 µM; hits give high values
[5] = target: Short transient receptor potential channel 4 (Mus musculus) (UniProt Q9QUQ5); test: blockers of DAMGO-evoked TRPC4 calcium flux – cell-based, Fluo4, HEK293 TRPC4beta/mu-opioid, confirmation (AID 2636;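 active means calcium signal cut by more than 3 SD below the full-agonist control yet still positive, in both repeats and the earlier primary screen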); settings: at 10 µM; hits give high values
[6] = target: Short transient receptor potential channel 4 (Mus musculus) (UniProt Q9QUQ5); test: blockers of DAMGO-evoked TRPC4 calcium flux – cell-based, second round, Fluo4, HEK293 TRPC4beta/mu-opioid, 1 µM, confirmation (AID 2637;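 active means calcium signal ratio cut to more than 3 SD under the fully stimulated control mean yet still positive, in both repeats and the primary screen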;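 on inhibition: percent of integrated ratio relative to wells lacking test compound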); settings: at 1 µM; hits give high values
[7] = target: Short transient receptor potential channel 4 (Mus musculus) (UniProt Q9QUQ5); test: calcium entry via TRPC4 opening agents – cell-based, HEK293 TRPC4/mu-opioid, Fluo-4 calcium, dose response (AID 434937;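 active means primary screen activator hit with a dose response curve and TRPC4 channel activation at any tested dose; inactive means no activation, no dose response, or not a primary hit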)
[8] = target: Short transient receptor potential channel 4 (Mus musculus) (UniProt Q9QUQ5); test: potentiation of DAMGO-evoked TRPC4 calcium signal – cell-based, HEK293 TRPC4/mu-opioid, Fluo-4 calcium, EC20 DAMGO, dose response (AID 434941;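 active means earlier screen potentiator hit that boosts the TRPC4 ion channel at some dose, with a dose response; inactive means no potentiation, no dose response, or not a prior hit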;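 further: calcium entry triggered by an EC20 dose of DAMGO at the co-expressed mu-opioid receptor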)
[9] = target: Short transient receptor potential channel 6 (Mus musculus) (UniProt Q61143); test: TRPC6 blockade by TRPC4 inhibitor hits – cell-based, HEK293, membrane potential dye, duplicate, selectivity assay for TRPC4 inhibitor project, confirmation (AID 434948;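 active means active in primary screen and both duplicates, each dropping signal beyond three positive-control SD with fluorescence still positive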); settings: HEK293 TRPC6, membrane potential dye fluorescence, at 10 µM, stimulated with maximal-effect acetylcholine; hits give high values
[10] = target: Short transient receptor potential channel 6 (Mus musculus) (UniProt Q61143); test: TRPC6 opening by TRPC4 activator hits – cell-based, HEK293, membrane potential dye, duplicate, selectivity assay for TRPC4 activator project, confirmation (AID 434950;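 active means membrane potential signal rise above negative control mean plus 3 SD in both duplicates, also active in the earlier TRPC4 screen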); settings: HEK293 TRPC6, membrane potential fluorescence, at 10 µM; activation: hits give high values; outcome: activation
[11] = target: Short transient receptor potential channel 6 (Mus musculus) (UniProt Q61143); test: positive modulators of mouse TRPC6 channel – HEK293 cells, membrane potential dye, duplicate, selectivity assay for TRPC4 potentiator project, confirmation (AID 434952;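 active means compound raising the membrane signal above positive-control mean plus 3 SD in both repeats, and a primary screen hit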); settings: HEK293 TRPC6, membrane potential dye fluorescence, at 10 µM, maximal acetylcholine added after compound; hits give high values
[12] = target: Short transient receptor potential channel 4 (Mus musculus) (UniProt Q9QUQ5); test: calcium flux activators in TRPC4/5HT1a cells, counter-screen for TRPC4 activator project, cell-based, second counter screen, HEK293 TRPC4/5HT1a, Fluo-4 (AID 434977;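 active means calcium signal rise above buffer-control mean plus 5 SD in both duplicates, and also a hit in the primary screen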); settings: Fluo-4 calcium flux, at 10 µM; hits give high values
[13] = serotonin-gated TRPC4 signal block – cell-based, second counter screen, HEK293 TRPC4/5HT1a, Fluo-4, counter-screen for TRPC4 inhibitor project, confirmation (AID 434978;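 active means primary screen active whose calcium signal fell more than 3 SD beyond the full-serotonin control mean in both duplicate plates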;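 on outcome: serotonin given first at submaximal then at maximal dose after compound preincubation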); settings: Fluo-4 calcium flux, at 10 µM, serotonin added to trigger calcium flux; hits give high values
[14] = system: TRPC4 (mouse), co-expressed with 5HT1a in HEK293; test: enhancement of serotonin-evoked TRPC4 response – cell-based, second counter screen, HEK293 TRPC4/5HT1a, Fluo-4, counter-screen for TRPC4 potentiator project, confirmation (AID 434979;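 active means signal rise over 3 SD above mean of control wells given weak agonist, in both repeats and first screen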); settings: Fluo-4 calcium flux, at 10 µM, serotonin added at its EC20 dose; hits give high values
[15] = nonspecific calcium rise without TRPC4 – cell-based, HEK293 mu-opioid receptor line, counter-screen for TRPC4 activator project, confirmation (AID 449723;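 active means hit in primary screen, with calcium signal over 5 SD above buffer well mean in both duplicates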;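 further: counter screen cells carry the mu-opioid receptor alone and lack TRPC4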); settings: HEK293 mu-opioid cells, Fluo-4 calcium fluorescence, at 10 µM; hits give high values
[16] = nonspecific potentiation of DAMGO calcium response – cell-based, HEK293 mu-opioid receptor line, counter-screen for TRPC4 allosteric potentiator project, confirmation (AID 449724;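 active means calcium signal rise more than 3 SD above the low-dose agonist control mean, in both duplicate plates and the primary screen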); settings: HEK293 mu-opioid receptor cells, Fluo-4 calcium flux, at 10 µM, compound added before EC20 DAMGO stimulus; hits give high values

Sequence of Short transient receptor potential channel 4 (Mus musculus) (Q9QUQ5 whole entry, looked up): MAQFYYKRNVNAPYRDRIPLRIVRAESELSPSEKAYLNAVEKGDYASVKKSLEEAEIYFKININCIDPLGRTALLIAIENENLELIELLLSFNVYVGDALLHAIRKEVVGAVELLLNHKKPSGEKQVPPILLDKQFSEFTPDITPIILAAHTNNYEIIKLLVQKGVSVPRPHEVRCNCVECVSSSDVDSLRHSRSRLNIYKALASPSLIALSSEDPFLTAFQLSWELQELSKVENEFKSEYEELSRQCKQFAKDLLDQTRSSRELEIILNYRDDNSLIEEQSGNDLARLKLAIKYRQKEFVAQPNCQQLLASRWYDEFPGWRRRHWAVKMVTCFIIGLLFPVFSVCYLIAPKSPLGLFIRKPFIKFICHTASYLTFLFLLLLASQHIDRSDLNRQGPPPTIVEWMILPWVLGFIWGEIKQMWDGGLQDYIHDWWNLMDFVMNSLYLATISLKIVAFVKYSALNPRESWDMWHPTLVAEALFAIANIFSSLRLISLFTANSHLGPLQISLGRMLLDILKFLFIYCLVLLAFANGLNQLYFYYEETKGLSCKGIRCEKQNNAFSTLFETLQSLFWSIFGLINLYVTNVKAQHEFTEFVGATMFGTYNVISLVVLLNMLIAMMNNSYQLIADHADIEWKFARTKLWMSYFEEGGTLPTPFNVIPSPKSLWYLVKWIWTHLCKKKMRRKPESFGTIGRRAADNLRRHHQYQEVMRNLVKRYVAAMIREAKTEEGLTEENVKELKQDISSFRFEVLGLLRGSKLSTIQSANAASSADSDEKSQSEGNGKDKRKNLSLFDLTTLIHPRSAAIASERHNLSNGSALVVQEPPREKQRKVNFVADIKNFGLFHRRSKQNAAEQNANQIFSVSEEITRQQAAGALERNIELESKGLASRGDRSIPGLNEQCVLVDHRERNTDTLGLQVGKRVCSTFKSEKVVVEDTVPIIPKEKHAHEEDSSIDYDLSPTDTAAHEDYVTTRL
Sequence of Short transient receptor potential channel 6 (Mus musculus) (Q61143 whole entry, looked up): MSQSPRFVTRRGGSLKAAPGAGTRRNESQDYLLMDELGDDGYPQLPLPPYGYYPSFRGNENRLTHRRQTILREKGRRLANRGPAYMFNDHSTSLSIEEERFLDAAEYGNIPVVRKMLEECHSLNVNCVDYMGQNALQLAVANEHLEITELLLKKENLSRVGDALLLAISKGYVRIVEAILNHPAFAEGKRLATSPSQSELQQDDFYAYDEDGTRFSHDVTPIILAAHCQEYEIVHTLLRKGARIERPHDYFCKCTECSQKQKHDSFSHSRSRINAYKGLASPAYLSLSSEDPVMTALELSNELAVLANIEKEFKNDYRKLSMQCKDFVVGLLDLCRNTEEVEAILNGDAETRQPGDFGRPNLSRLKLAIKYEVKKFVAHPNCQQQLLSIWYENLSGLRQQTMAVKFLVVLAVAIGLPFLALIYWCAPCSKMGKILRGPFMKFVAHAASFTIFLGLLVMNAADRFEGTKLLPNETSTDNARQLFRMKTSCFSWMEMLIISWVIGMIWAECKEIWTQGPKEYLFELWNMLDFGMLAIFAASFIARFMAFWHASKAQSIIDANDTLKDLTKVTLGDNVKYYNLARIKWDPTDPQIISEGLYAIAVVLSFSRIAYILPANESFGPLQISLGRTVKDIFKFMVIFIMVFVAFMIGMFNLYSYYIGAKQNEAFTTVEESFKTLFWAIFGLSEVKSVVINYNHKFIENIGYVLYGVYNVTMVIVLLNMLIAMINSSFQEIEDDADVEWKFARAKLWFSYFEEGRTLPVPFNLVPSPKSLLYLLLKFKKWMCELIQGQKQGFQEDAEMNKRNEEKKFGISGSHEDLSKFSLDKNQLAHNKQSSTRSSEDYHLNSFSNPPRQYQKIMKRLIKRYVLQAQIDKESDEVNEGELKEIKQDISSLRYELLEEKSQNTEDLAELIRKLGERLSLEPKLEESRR

Structure (SMILES) | outcome [1] | outcome [2] | outcome [3] | outcome [4] | inhibition [5] | inhibition [6] | outcome [7] | outcome [8] | outcome [9] | outcome [10] | outcome [11] | outcome [12] | inhibition [13] | outcome [14] | outcome [15] | outcome [16] | outcome [6] | outcome [13] | inhibition [9]
Cn1c(-c2ccc(F)cc2)cnc1NCc1ccc(F)cc1 | inactive | inactive | inactive | inactive | 90% (active) | 68% (active) | inactive | inactive | inactive | inactive | inactive | inactive | 22.5% (active) | inactive | inactive | inactive |  |  | 
COc1ccccc1N(C(=O)c1snc(C(N)=O)c1N)C(C(=O)NC1CCCC1)c1ccc2ncccc2c1 (stereo not given) | inactive | inactive | inactive | inactive | 41% (active) |  | inactive | inactive | inactive | inactive | inactive | inactive | 40.6% (active) | inactive | inactive | inactive | inactive |  | 
CCOC(=O)C1(CCOC)CCN(C(C)CCc2ccc(OC)cc2)CC1 (stereo not given) | inactive | inactive | inactive | inactive | 75% (active) |  | inactive | inactive | inactive | inactive | inactive | inactive |  | inactive | inactive | inactive | inactive | inactive | 
Cc1nc(Cl)c(Cl)n1CCOc1ccccc1 | inactive | inactive | inactive | inactive | 94% (active) | 46% (active) | inactive | inactive | inactive | inactive | inactive | inactive | 18.9% (active) | inactive | inactive | inactive |  |  | 
N=c1n(CCO)c2ccccc2n1Cc1ccc(Cl)cc1 | inactive | inactive | inactive | inactive | 96% (active) | 75% (active) | inactive | inactive | inactive | inactive | inactive | inactive | 11.9% (active) | inactive | inactive | inactive |  |  | 
OCC1(CCCc2ccccc2)CCN(Cc2cc(F)ccc2F)CC1 | inactive | inactive | inactive | inactive | 92% (active) |  | inactive | inactive | inactive | inactive | inactive | inactive |  | inactive | inactive | inactive | inactive | inactive | 
CCOc1ccccc1CN1CCC(n2nccc2NC(=O)CCc2ccccc2)CC1 | inactive | inactive | inactive | inactive | 97% (active) | 69% (active) | inactive | inactive | inactive | inactive | inactive | inactive |  | inactive | inactive | inactive |  | inactive | 
COc1ccccc1N1CCc2c(C)nc3c(OC)cccc3c21 | inactive | inactive | inactive | inactive | 92% (active) | 44% (active) | inactive | inactive |  | inactive | inactive | inactive | 16.3% (active) | inactive | inactive | inactive |  |  | 29% (active)
CCCn1c(=N)n(CC(=O)C(C)(C)C)c2ccccc21 | inactive | inactive | inactive | inactive | 92% (active) |  | inactive | inactive | inactive | inactive | inactive | inactive | 42.4% (active) | inactive | inactive | inactive | inactive |  | 
COc1ccc(C(CNC(=O)c2oc3ccc(Cl)cc3c2C)N2CCCCC2)cc1 (stereo not given) | inactive | inactive | inactive | inactive | 83% (active) |  | inactive | inactive | inactive | inactive | inactive | inactive |  | inactive | inactive | inactive | inactive | inactive | 
NS(=O)(=O)c1ccc(CCNCc2ccccc2OCc2ccc(Cl)cc2)cc1 | inactive | inactive | inactive | inactive | 87% (active) | 54% (active) | inactive | inactive | inactive | inactive | inactive | inactive | 31.3% (active) | inactive | inactive | inactive |  |  | 
Cc1nc2ccccc2n1CCOc1ccc(F)cc1 | inactive | inactive | inactive | inactive | 95% (active) | 79% (active) | inactive | inactive | inactive | inactive | inactive | inactive | 7.92% (active) | inactive | inactive | inactive |  |  | 
O=C(COC(=O)Cn1cnc2ccccc2c1=O)Nc1ccccc1Sc1ccc(Cl)cc1 | inactive | inactive | inactive | inactive | 62% (active) | 43% (active) | inactive | inactive | inactive | inactive | inactive | inactive | 26.1% (active) | inactive | inactive | inactive |  |  | 
NC(=O)N/N=C1\c2ccccc2-c2c(C(N)=O)cccc21 | inactive | inactive | inactive | inactive | 80% (active) | 65% (active) | inactive | inactive | inactive | inactive | inactive | inactive | 38.9% (active) | inactive | inactive | inactive |  |  | 
CCCCC(CC)C(=O)Nc1ncc([N+](=O)[O-])s1 (stereo not given) | inactive | inactive | inactive | inactive | 81% (active) |  | inactive | inactive |  | inactive | inactive | inactive | 27.7% (active) | inactive | inactive | inactive | inactive |  | 33.5% (active)
